This passage reports growth results from PubChem BioAssay (NCI).

Each structure is given as a SMILES string. Compounds without any hit were thinned out: in the full panel of roughly 83,000, 20% have a hit.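 Treatment: one concentration, 48 hours, 96-well format. Scoring: percent growth, with anything below 10 considered active.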 Values without a mark were called inactive. Active and inactive are the calls of the source.

Among the test systems are DU-145 prostate; K-562 leukemia; MALME-3M melanoma; MDA-MB-231 breast; RXF 393 renal; SF-268 CNS; SF-295 CNS; SF-539 CNS; UACC-257 melanoma; M14 melanoma.
Holding throughout (assay): NCI-60 one-dose screen, 48 h (100 = growth as untreated, 0 = no growth, -100 = all killed)
Holding throughout (conditions): 10 µM unless noted

As to `CCOC(=S)S[C@H]1C[C@@H]2[C@H](CC[C@]3(C)C(=O)CC[C@@H]23)[C@@]2(C)CCC(=O)C=C12`, the growth was 103% in the assay on DU-145 prostate; 95.3% in the assay with K-562 leukemia; 107% in the assay with MALME-3M melanoma; 95.2% with MDA-MB-231 breast; 102% with RXF 393 renal; 95.5% with SF-268 CNS. Also, the growth is 95.7% in the assay with SF-295 CNS, 99.7% in the assay on SF-539 CNS, 101% with UACC-257 melanoma and 102% in the assay on M14 melanoma.
Regarding `COC(=O)[C@@H](C)C[C@H](Cc1ccccc1)NC(=O)c1csc([C@@H](C[C@H](C(C)C)N(C)C(=O)C2(NC(=O)[C@H]3CCCCN3C)CC2)OC(C)=O)n1`, the growth was 7.25% (active) with DU-145 prostate; 3.8% (active) with K-562 leukemia; 73.3% with MALME-3M melanoma; 13.4% in the assay on MDA-MB-231 breast; 77.5% in the assay on RXF 393 renal; 17.5% with SF-268 CNS. In addition, the growth is 4.29% (active) with SF-295 CNS, -10.4% (active) with SF-539 CNS, 56% in the assay on UACC-257 melanoma and 0.0884% (active) in the assay on M14 melanoma.
On to `COc1ccc(/C=C\c2cc(OC)c(OC)c(OC)c2)c(NS(=O)(=O)c2ccc(F)cc2)c1O`, for which the growth with DU-145 prostate is -19.1% (active); with K-562 leukemia, 18.3%; with MALME-3M melanoma, 94.3%; with MDA-MB-231 breast, 8.05% (active); with RXF 393 renal, 23.5%; in the assay with SF-268 CNS it was 15.1%. The growth in the assay with SF-295 CNS is 4.99% (active); in the assay on SF-539 CNS it was 2.76% (active); with UACC-257 melanoma, 66.5%; with M14 melanoma, 6.43% (active).
For the compound `C#Cc1ccc2c(c1)C(c1ccccc1F)=NCC(=O)N2C`, the growth was 69.9% in the assay with DU-145 prostate; 16.7% in the assay with K-562 leukemia; 76.7% in the assay on MALME-3M melanoma; 50.6% in the assay with MDA-MB-231 breast; 73.8% in the assay with RXF 393 renal; 56.3% in the assay with SF-268 CNS. The growth with SF-295 CNS was 35.6%; in the assay with SF-539 CNS, 53%; in the assay on UACC-257 melanoma, 67.1%; in the assay on M14 melanoma, 16.9%.
Regarding `O=C(CCCC1CCCCC1)OCC(Cl)(Cl)Cl`, the growth was 105% in the assay with DU-145 prostate; 99.8% with K-562 leukemia; 102% in the assay on MALME-3M melanoma; 116% in the assay on MDA-MB-231 breast; 114% with RXF 393 renal; 97.1% with SF-268 CNS. Moreover, the growth is 102% in the assay on SF-295 CNS, 104% in the assay on SF-539 CNS, 109% with UACC-257 melanoma and 105% with M14 melanoma.
For the compound `CC(=O)C(c1c(O)c2ccccc2oc1=O)c1cc(=O)oc2c1ccc1ccccc12` (stereo not given), the growth was 115% in the assay on DU-145 prostate; 96.7% in the assay on K-562 leukemia; 98.7% with MALME-3M melanoma; 89.8% with MDA-MB-231 breast; 97% with RXF 393 renal; 103% with SF-268 CNS. In addition, the growth in the assay on SF-295 CNS was 96.3%; in the assay on SF-539 CNS it was 92.7%; with UACC-257 melanoma it was 102%; with M14 melanoma, 102%.
Regarding `CCCCCCCCCCCCCCCCCC1OC[C@H](COC(=O)O[C@@H](C(=O)O[C@H]2C[C@@]3(O)[C@@H](OC(=O)c4ccccc4)[C@@H]4[C@]5(OC(C)=O)CO[C@@H]5C[C@H](O)[C@@]4(C)C(=O)[C@H](OC(C)=O)C(=C2C)C3(C)C)[C@@H](NC(=O)c2ccccc2)c2ccccc2)O1` (stereo not given in full), the growth was 45.7% with DU-145 prostate; 37.5% with K-562 leukemia; 58.9% in the assay on MALME-3M melanoma; 47.2% in the assay with MDA-MB-231 breast; 65.2% in the assay on RXF 393 renal; 73.3% in the assay on SF-268 CNS. For the same compound, the growth in the assay on SF-295 CNS is 53%; in the assay on SF-539 CNS, 43.3%; in the assay with UACC-257 melanoma, 72.2%; in the assay with M14 melanoma, 29.6%.
For `CC(=O)Nc1nc2c(s1)CC[C@@]1(C)C2=CC[C@H]2[C@@H]3CC[C@H](O)[C@@]3(C)CC[C@@H]21`, the growth is 81.7% with DU-145 prostate; 17.5% in the assay with K-562 leukemia; 56.9% in the assay on MALME-3M melanoma; 81.5% with MDA-MB-231 breast; 23.5% in the assay with RXF 393 renal; 73.4% in the assay on SF-268 CNS. Also, the growth in the assay on SF-295 CNS was 36.4%; in the assay on SF-539 CNS, 8.5% (active); in the assay with UACC-257 melanoma, 82%; in the assay with M14 melanoma it was 36%.
As for `O=[N+]([O-])c1c(Br)sc(Br)c1[N+](=O)[O-]`, the growth is 46.9% in the assay with DU-145 prostate; 3.25% (active) in the assay with K-562 leukemia; -41.5% (active) in the assay with MALME-3M melanoma; 14.2% in the assay on MDA-MB-231 breast; -75.5% (active) in the assay with RXF 393 renal; 85.7% in the assay with SF-268 CNS. For the same compound, the growth is 99% in the assay with SF-295 CNS, -12.3% (active) with SF-539 CNS, -0.992% (active) with UACC-257 melanoma and -18.9% (active) with M14 melanoma.
For the compound `CC1=C([Te]c2ccc(O)cc2)C(=O)c2ccccc2C1=O`, the growth in the assay with DU-145 prostate is 7.43% (active); in the assay with K-562 leukemia, -36.6% (active); with MALME-3M melanoma it was 5.22% (active); with MDA-MB-231 breast, 3.12% (active); in the assay with RXF 393 renal it was -0.398% (active); in the assay on SF-268 CNS, 13.8%. For the same compound, the growth with SF-295 CNS was -37.4% (active); in the assay with SF-539 CNS it was -19.1% (active); in the assay with UACC-257 melanoma, 11.7%; in the assay on M14 melanoma, -24.2% (active).
As for `O=C(c1cccc(O)c1O)c1cn(Cc2ccc(F)cc2)c2cccc(O)c12`, the growth in the assay on DU-145 prostate is 36.2%; with K-562 leukemia it was 22.1%; with MALME-3M melanoma, 58.9%; in the assay on MDA-MB-231 breast, 39.1%; with RXF 393 renal, 70%; with SF-268 CNS, 26.3%. In addition, the growth with SF-295 CNS was 41.9%; with SF-539 CNS, 13.8%; in the assay on UACC-257 melanoma it was 34.4%; in the assay on M14 melanoma, -64.3% (active).
With `CC(C)(C)C(=O)OCOP(=O)(NCc1ccccc1)C1CCCN(O)C1=O` (stereo not given), the growth with DU-145 prostate was 55%; with K-562 leukemia it was 32.3%; with MALME-3M melanoma, 19.9%; in the assay on MDA-MB-231 breast it was 22.6%; with RXF 393 renal it was 8.85% (active); in the assay on SF-268 CNS, 10.5%. In addition, the growth is 60.3% in the assay with SF-295 CNS, 45.2% in the assay on SF-539 CNS, 57.3% in the assay on UACC-257 melanoma and 38.4% in the assay with M14 melanoma.
